According to PubChem BioAssay AID1239 (SRMLSC, 2008):
Hit rate of the full screen: of about 190,000 compounds, about 3,100 (1.6%) were called active. Shown is part of a subset that was picked to be rich in actives. Unmarked numbers belong to inactive results. No stated cut-off is given here; in the data, active means fold change above about 3.3; inconclusive means no clear call, values can overlap the other calls; inactive means below that.

Experiment: activators of NF-kB expression in neurons, primary screen, cell-based, HTS (AID 1239)
Conditions: human neuronal cells, NF-kB reporter expression; at 12.5 µM; stronger effect = higher value

Compound	fold change
COC(=O)C1=CN(Cc2ccc(OC)c(OC)c2)C=C(C(=O)OC)C1c1cccs1	0.73
CC(C)(c1ccccc1)c1ccc(OCCN)cc1	1.16
O=C(Nc1nc2ccccc2s1)c1ccc2c(c1)OCO2	7.05 (active)
O=C(NC(=S)Nc1ccc(S(=O)(=O)Nc2ncccn2)cc1)c1cccc(Br)c1	0.92
CCOc1cc(C(=O)N2CCc3cc(OC)c(OC)cc3C2)ccc1OC(F)F	4.22 (active)
CN1CCN(/N=C/c2ccc(-c3ccc([N+](=O)[O-])cc3)o2)CC1	1.75
COc1ccccc1CC(=O)Nc1ccc(F)cc1F	1.07
Nc1[nH]c(=S)nc2nc(-c3ccccc3)c(-c3ccccc3)nc12	1.13
O=C(Nc1ccc(-c2nnc(-c3ccccc3)o2)cc1)C1CCCO1 (stereo not given)	4.06 (active)
O=C(c1cc(-c2ccccc2O)on1)N1CCCC1	2.02
CCSc1nnc(NC(=O)c2ccc(C)cc2)s1	5.31 (active)
CCCCSc1nnc(-c2ccc(C)cc2)o1	3.57 (active)
COc1ccc(CCNC(=O)CC2SC(=Nc3cc(C)cc(C)c3)NC2=O)cc1OC (stereo not given)	0.95
C/C(=N\N)c1c(-c2ccccc2)c2cc(Br)ccc2[nH]c1=O	0.98
COC(=O)c1ccc(NC(=O)c2ccco2)cc1	2.51
COCc1nnc(NC(=O)c2ccc3c(c2)OCO3)s1	2.07
COc1ccc(/C=N/NC(=O)c2cccc(C(F)(F)F)c2)cc1	0.86
CCOc1cc(NC(=S)NCCCN(C)C)c(OCC)cc1NC(=O)C1CC1	0.96
COc1cccc(CN(C)CC(=O)Nc2ccccc2C(=O)Nc2ccccc2)c1	0.95
O=C(CN1CCCCC1)Nc1ccccc1Cl	1.2
CCOc1ccc2nc(C(=O)N3CCCC(C)C3)sc2c1 (stereo not given)	8.66 (active)
Cc1cc(Cl)ccc1OCCCC(=O)NCc1ccccn1	1.09
CCN(C(=O)c1ccc(Br)cc1)c1ccccc1	1.19
CSc1ccc(CN(C)CC(=O)NCc2ccc(F)cc2)cc1	1.02
Cc1cccc(-n2c(C)cc(/C=N/NC(N)=S)c2C)c1	1.29

Compound	fold change
CN(CCN1CCOCC1)Cc1nc(-c2ccc3c(c2)OCO3)no1	1.23
O=C(c1ccccc1)N1CCN(C(=O)N2CCCCC2)CC1	1.3
COc1cc(/C=N/NC(=O)c2cc(C)n(-c3ccc(F)cc3)c2C)cc(OC)c1O	1.02
COc1ccc(OC)c(S(=O)(=O)NCCC(C)C)c1	1.13
COc1cc(CN2CCNC(=O)C2CC(=O)NCCc2ncccc2C)cc(OC)c1 (stereo not given)	1.05
Cc1ccc(NC(=O)c2cc(-c3ccc(C)o3)nc3ccccc23)nc1	0.88
CC(C)(C)N(CC#CCC(O)(c1ccccc1)C1CCCC1)CCO (stereo not given)	1.15
CC1Cc2ccccc2N1S(=O)(=O)c1c(N)n(C)c(=O)n(C)c1=O (stereo not given)	1.07
NS(=O)(=O)c1cccc(NC(=O)CN2CCCc3ccccc32)c1	0.95
N/C(=N\OC(=O)CCC1CCCCC1)c1ccccn1	4.01 (active)
O=C(O)/C=C/c1cn(-c2ccccc2)nc1-c1cccs1	1.14
CN1CCN(NC(=O)c2ccc(S(=O)(=O)N3CCCCCC3)cc2)CC1	0.97
O=C1/C(=C/c2cccs2)CCc2ccccc21	5.83 (active)
N/C(=N\OC(=O)N1c2ccccc2Sc2ccccc21)c1ccc(Br)cc1	1.29
Cc1ccc2c(c1)C(O)(CC(=O)c1cccc(-n3cccc3)c1)C(=O)N2 (stereo not given)	1.11
COc1ccc(CN2CCN(Cc3cn(C)nc3-c3ccccc3)CC2CCO)c(C)c1C (stereo not given)	1.01
COc1ccccc1OCc1nc2ccccc2s1	4.3 (active)
O=C(CCc1ccccc1)Nc1ccc(NC(=O)C2CCCCC2)nc1	1.04
O=C(COc1ccc([N+](=O)[O-])cc1)Nc1ccc(N2CCCC2)cc1	1.07
O=C(Nc1ccc2sc3ccccc3c(=O)c2c1)c1ccccc1Cl	6.23 (active)
O=c1cc(CSc2ccc(Cl)cc2)nc(N2CCOCC2)[nH]1	1.5
CCOC(=O)CSc1nc(C)cc2c1C(=O)OC2	1.43
O=C(NCCCn1ccnc1)c1cc(-c2ccccc2)on1	8.21 (active)
CC(C(=O)NCC1CCCCC1)N(C)Cc1cccc(Cl)c1 (stereo not given)	1.18
O=C1C2C3C=CC(C3)C2C(=O)N1c1ccc(-c2nc3ccccc3c(=O)o2)cc1 (stereo not given)	1.08

Compound	fold change
CCN(CC)CCNc1nc(-c2ccc(OC(F)F)cc2)c(C)s1	0.94
NC(=O)C1CCN(Cc2nc3c(Br)cc(Br)cc3c(=O)[nH]2)CC1	1.47
Clc1ccc(Nc2nc(-c3cccs3)cs2)nc1	12.4 (active)
O=C(OCC(=O)c1c[nH]c2ccccc12)c1cccc(O)c1	5.31 (active)
COc1ccc(-c2csc(NC(=O)CCCc3cccs3)n2)cc1	0.87
Cc1ccc(C(=O)NNC(=O)c2cccs2)cc1	1.67
Nc1ncc(-c2cc3ccccc3oc2=O)s1	3.48 (active)
O=C(COc1ccc(NC(=O)c2ccccc2[N+](=O)[O-])cc1)c1ccc(F)cc1	1.07
Cc1cc(=O)n2[nH]c(-c3sccc3-n3c(C)ccc3C)cc2n1	1.08
Cc1cc(OCC(=O)NC2CCN(C)CC2)ccc1[N+](=O)[O-]	0.99
CCc1nnc(NS(=O)(=O)c2ccc(NC(=S)NC(=O)c3cccs3)cc2)s1	1.46
CCSc1ccccc1C(=O)Nc1ccc2c(c1)OCO2	1.88
Cn1cc(/C=C/c2nc3ccccc3c(=O)n2-c2cccc([N+](=O)[O-])c2)c2ccccc21	1.02
O=[N+]([O-])c1cc(Br)c(O)c(/C=N/Nc2nc3ccccc3s2)c1	0.65
CNC(=S)N1N=C(c2ccccc2)CC1c1ccc(Br)cc1 (stereo not given)	1.3
Cc1cccc(NC(=O)c2cc([N+](=O)[O-])ccc2N2CCN(C)CC2)c1	0.95
COc1ccccc1N1CCN(C(=O)c2cc(-c3ccc(Br)cc3)on2)CC1	1.31
COC(=O)C(C)NC(=O)COc1ccc2ccccc2c1 (stereo not given)	1.1
Cc1ccc(NC(=O)c2csc3c2CCCC3)cc1	1.12
CCn1cc(CN2CCCC(CNS(=O)(=O)Cc3ccccc3)C2)cn1 (stereo not given)	0.89
NS(=O)(=O)c1ccc(Nc2nc(-c3ccccc3)cs2)cc1	1.18
Cc1ccc(N(NC(=O)C(C)(C)O)C(=O)c2ccccc2)cc1C	1.37
CCc1ccc(NC(=O)N2CCN(c3ccccc3)CC2)cc1	1.34
NC(=O)N1CCc2ccccc21	1.08
Cc1cs/c(=N\N=C\c2ccc(O)cc2)n1Cc1ccco1	4.11 (active)

Compound	fold change
CCO/C=C1\C(=O)N(c2ccc(OCC)cc2)C(=O)c2ccccc21	1.05
COc1ccccc1NC(=S)N1CCC(NC(=O)C23CC4CC(CC(C4)C2)C3)CC1	0.97
O=C(Nc1cccnc1)c1ccc2c(c1)OCO2	1.47
COc1ccc(O)c(C(=O)c2cnc3c(c2)c(-c2ccc(F)cc2)c(C#N)c(=O)n3C)c1	0.93
CC1CCN(C(=S)c2cccc(O)c2)CC1	1.37
N#Cc1c(NC(=O)C2CCCO2)sc2c1CCCCC2 (stereo not given)	1.1
O=C(NC1CCCC1)c1ccc(Br)s1	1.12
O=C(Nc1nc(-c2cccnc2)cs1)c1ccccc1F	1.73
CC(C)CC(=O)N/C(N)=N/c1nc2ccccc2s1	8.73 (active)
CC(C)C(=O)Nc1ccc2c(c1)oc1ccccc12	4.71 (active)
CCOC(=O)c1c(NC(=O)C2CC=CCC2C(=O)O)sc(C)c1CC (stereo not given)	0.88
Cc1cccc(NC(=S)Nc2ccc(Cl)c(Cl)c2)c1	0.6
CCCCCC(=O)Nc1ccc(-c2cn3cccnc3n2)cc1	0.94
O=C1Nc2ccccc2C12Nc1ccccc1S2 (stereo not given)	1.44
COC(=O)COc1ccc(C2NC(=O)NC(C)=C2C(=O)NCc2ccccc2)cc1OC (stereo not given)	1.01
O=C(COc1ccccc1[N+](=O)[O-])NC1CC1	1.17
CSc1nc(N(C)NC(=O)c2cccc(C)c2)c2ccccc2n1	3.68 (active)
C=CCSc1nc2ccccc2[nH]1	1.17
CC(C)(C)NC(=O)Cn1cnc2cc([N+](=O)[O-])ccc2c1=O	1.11
O=C(O)c1ccc(NC(=O)C2CCCCC2)cc1	1.04
CN(c1nc2ccccc2n2c(-c3ccco3)nnc12)S(=O)(=O)c1ccccc1	0.98
Cn1cc(CCC(=O)N2CCCC(C(=O)c3ccc(C(C)(C)C)cc3)C2)cn1 (stereo not given)	0.83
CCN(C(=O)COC(=O)c1ccc(COc2ccc3c(C)cc(=O)oc3c2)cc1)C1CCS(=O)(=O)C1 (stereo not given)	1.19
C=CCN(C(=O)c1cc(C)cc(C)c1)C1(C(=O)Nc2ccccc2)CCN(C(C)C)CC1	0.87
c1ccc2sc(NN=C3CCCC3)nc2c1	8.8 (active)
